Data reported in PubChem BioAssay AID1259343 (VanderVen Lab, College of Veterinary Medicine, Cornell …, 2017).
Among all 6,200 compounds or so, about 2,900 (47%) were called active. So high a share suggests a set chosen from earlier hits. Some of the results follow. Values without a mark were called inactive. No stated cut-off is given here; in the data, active means inhibition above about 50%; inactive means the rest.

Experiment: Mycobacterium tuberculosis growth inhibition, primary screen (AID 1259343)
Details: inhibition: at 10 µM, stronger effect = higher value; outcome: 10 uM

| SMILES | inhibition |
| --- | --- |
| CCc1cc(=O)[nH]c(-n2nc(C)cc2NC(=O)Cc2cccs2)n1 | 101% (active) |
| O=[N+]([O-])c1ccc(NN=C2CC3CC=CC23)c([N+](=O)[O-])c1 (stereo not drawn) | 92% (active) |
| Brc1ccc(OCc2nnc(-c3cccs3)o2)cc1 | 42.8% |
| CCSc1nnc(NC(=O)Cc2ccccc2Cl)s1 | 95.5% (active) |
| O=c1ccc(-c2ccc(F)cc2)nn1Cc1ccccc1F | 33.9% |
| Cc1cccc(CSc2ncnc3c2nnn3Cc2ccc(F)cc2)c1 | 15.2% |
| NC(=O)C1CCN(C(=O)c2ccc(-c3cccc(Cl)c3Cl)o2)CC1 | 57.6% (active) |
| Cn1c(=NN=Cc2ccc(OC(F)F)cc2)sc2ccccc21 | -24.6% |
| Cc1ccccc1C1c2ccsc2CCN1C(C)C(=O)N1CCCN(S(=O)(=O)c2ccc(C(C)(C)C)cc2)CC1 (stereo not drawn) | 77.4% (active) |
| CCCCS(=O)(=O)NCC1CCCCC1 | 25.9% |
| C#CCN(C)C(=O)c1ccc(-c2cccc(C(F)(F)F)c2)s1 | 23.8% |
| CNc1ccc(-c2ccc(CC#N)cc2)cn1 | 38.5% |
| CN1CCc2c(sc(NC(=O)CS(=O)(=O)c3ccccc3)c2-c2nc3ccccc3s2)C1 | 25.4% |
| S=C(Nc1ccc2c(c1)OCO2)Nc1ccccc1Cl | 19.5% |
| CCC(=O)C1=C(c2ccc(Br)cc2)N(C(=O)CC)n2cnnc2S1 | 8.79% |
| O=C1CCCc2c1[nH]c1ccc(-c3ccccc3CO)cc21 | 90.3% (active) |
| COc1ccccc1C=NNC(=O)c1cc(C23CC4CC(CC(C4)C2)C3)[nH]n1 | 99.6% (active) |
| O=C(Nc1cccc(-c2cccc(Cl)c2)c1)C1CCN(C(=O)C2CCOC2)CC1 (stereo not drawn) | 71% (active) |
| CS(=O)(=O)NCc1cccc(-c2ccc(C#N)s2)c1 | 2.92% |
| CCN(CC)C(=O)N1CCN(c2ccc(Nc3ccnc4cc5ccccc5cc34)cc2)CC1 | -24.5% |
| NC(=O)COc1cccc(CN2CCCSc3ccccc32)c1 | 35.4% |
| CC(NC(=O)C/C=C/c1cccc(F)c1)C(O)Cc1ccccc1 (stereo not drawn) | 15.7% |
| CN(C(=O)c1cc(Cl)sc1Cl)c1ccc(-c2onc3c2CCc2ccccc2-3)cc1 | 35.5% |

| SMILES | inhibition |
| --- | --- |
| O=S(=O)(Nc1ccc(SC(F)F)cc1)c1ccc(F)c(F)c1 | 96.8% (active) |
| O=C(O)c1cn(Cc2ccc(F)cc2)nc1OCc1ccc(F)cc1 | 47.5% |
| Fc1ccc(-c2nnn(CCCc3n[nH]c(Cc4ccccc4)n3)n2)cc1 | 37.6% |
| CCOc1ccc(OCCCOc2ccc(Cl)cc2)cc1 | inactive |
| COc1cc(C(=O)C(C#N)C(=O)CC(C)(C)C)ccc1C (stereo not drawn) | 101% (active) |
| COc1ccccc1-c1cc(C(=O)O)nc2cc(-c3ccc(Cl)cc3)nn12 | 43.3% |
| Cc1sc2nc(CSC3=NCCS3)[nH]c(=O)c2c1C | 49% |
| C(=NNC1=Nc2cccc3cccc1c23)c1ccccc1 | 15.1% |
| COc1ccccc1OCCCOc1ccccc1F | 80% (active) |
| CC(NC(=O)c1cc(Cl)ccn1)c1cccc(OC(F)F)c1 (stereo not drawn) | 70.3% (active) |
| COC(=O)COc1cc(Cl)c(Cl)cc1Cl | 77.4% (active) |
| COc1cc(OC)c(C2=CCN(C(=O)CC3CCCC3)CC2)c(OC)c1 | 5.97% |
| O=C(c1ccc(Oc2ccc(Cl)cc2)c(F)c1)N1CCC(O)CC1 | 5.66% |
| CC1CCc2sc(C(=O)NCc3ccc4c(c3)OCO4)cc2C1 (stereo not drawn) | -11% |
| Cc1cc(NC(=O)C2CC2)sc1C(=O)n1ccnc1 | 48.7% |
| CCCCN1C(=O)C(=Cc2cccnc2)SC1=Nc1ccc(OC)cc1 | 87.8% (active) |
| Cc1c(Cl)cccc1Nc1ccccc1C(=O)O | 101% (active) |
| Cc1cc(NC(=O)C23CC4CC(CC(C4)C2)C3)n(-c2nc3c(c(=O)[nH]2)CCC3)n1 | 101% (active) |
| COc1cccc(C(=O)CSc2nnc(NC(=O)c3cccc(Cl)c3)s2)c1 | 55.3% (active) |
| CC(NC(=O)c1cc(Cl)ccc1NS(C)(=O)=O)c1ccc2c(c1)OCO2 (stereo not drawn) | 7.73% |
| COc1cccc(C(C)N(C)Cc2nc(Cc3cccc(F)c3)no2)c1 (stereo not drawn) | 65.5% (active) |
| Cc1cccc(C2Oc3ccccc3C3CC(c4ccc5c(c4)OCCO5)=NN32)c1 (stereo not drawn) | -14.9% |
| CCCCn1c(C2CCCCC2)nc2oc3ccccc3c(=O)c2c1=O | -33.2% |

| SMILES | inhibition |
| --- | --- |
| O=C(NC(=S)NC1CCCCCCC1)c1ccco1 | 63.9% (active) |
| COc1cccc(CC2(CO)CCCN(C(=O)CCCc3ccc(Cl)cc3)C2)c1 (stereo not drawn) | 20.4% |
| CCOc1ccc(OCCCOc2ccc(C)cc2)cc1 | -3.92% |
| Cc1sc(C(=O)N2CCOC(C(N)=O)C2)cc1-c1ccc(F)cc1 (stereo not drawn) | 5.13% |
| O=C(NCC1CCCCN1)c1cc(OCC(F)(F)F)ccc1OCC(F)(F)F (stereo not drawn) | 84.3% (active) |
| C1=CCC(c2nc(Cc3cccnc3)no2)CC1 (stereo not drawn) | -4.1% |
| COc1ccc(NC(=O)c2c[nH]c3c(c(C)nn3-c3ccccc3)c2=O)cc1 | 67.8% (active) |
| N#Cc1cccnc1N1CCC(CCc2ccc(O)cc2)CC1 | 93.1% (active) |
| O=[N+]([O-])c1ccc(-c2nc(N=Nc3ccc(O)cc3)n[nH]2)cc1 | 84.3% (active) |
| Cc1cnc(C(=O)NC(C)c2ccccc2OC(C)C)cn1 (stereo not drawn) | -5.8% |
| NC(=O)c1ccc(Cn2nc(-c3cccs3)oc2=O)cc1 | 14.6% |
| O=C(NC1CCS(=O)(=O)C1)c1ccc(-c2ccc(F)cc2)s1 (stereo not drawn) | 79% (active) |
| CCN(Cc1ccccc1)C(=O)c1ccc(-c2ccccc2)nc1N1CCOCC1 | 20.4% |
| CCc1ccc(S(=O)(=O)N2CCC(CO)(Cc3ccc(OC)cc3)CC2)s1 | 15.3% |
| Cc1nnc(SCc2ccc(C(=O)NCc3ccncc3)cc2)n1-c1ccc(F)cc1 | -8.13% |
| O=C(COc1ccc([N+](=O)[O-])cc1)NCC1CCCCC1 | -9.56% |
| CC1CCc2nc(NC(=O)c3ccc([N+](=O)[O-])s3)sc2C1 (stereo not drawn) | 102% (active) |
| CC(=O)N[C@H]1CCN(CC(=O)Nc2ccc(Cl)c(C)c2)C1 | 33.5% |
| CC1=NN(C(=O)c2ccccc2)C(C)(NN(C)c2ccccc2)C1 (stereo not drawn) | 75.7% (active) |
| COCc1ccc(CN2CCC(C(=O)Nc3cccc(-c4cccc(Cl)c4)c3)CC2)o1 | 62.3% (active) |
| CC(C)Nc1nc(-c2ccc(Br)s2)cs1 | 17.8% |
| CC(NC(=O)c1ccc2ncsc2c1)C1CC2CCC1C2 (stereo not drawn) | 5.4% |
